The panel holds about 79,000 compounds, 15% with a hit somewhere; the sample as a whole holds those more often. Active and inactive are the calls of the source. Cut-off read from the data, not from the text of the source: active = growth inhibition above about 70%; inactive = the rest.
assay: NCI Yeast Anticancer Drug Screen. Data for the mlh1 rad18 strain (AID 175); details: S. cerevisiae mlh1 rad18 strain growth inhibition; at 50.0 µM; active compounds read high
Outline: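 Yeast w/ defined DNA-repair lesions; compound exposure; growth vs vehicle controls → % inhibition.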

Structure (SMILES)	growth inhibition
CC1(C)Oc2ccc3c(=O)cc(-c4ccc(F)cc4)oc3c2C1C(=O)O (configuration not stated)	-28.8% (inactive)
OC(c1ccc(F)cc1)(c1cccs1)C1CC1 (configuration not stated)	-20.2% (inactive)
COc1ccc2nc(N/N=C/c3ccc(C)s3)cc(C)c2c1	24.6% (inactive)
CC1CC(C(=O)OC2OC(COC3OC(CO)C(OC4OC(C)C(O)C(O)C4O)C(O)C3O)C(O)C(O)C2O)C2CCC3(C)C(=CCC4(C)C3CCC3C(C)(CO)C(O)C(O)CC34C)C2C1C (configuration not stated)	24.4% (inactive)
COc1cc(/C=C2/SC(=S)NC2=O)cc(OC)c1OC	19.4% (inactive)
Cn1cnc2c(=O)[nH]c(=O)[nH]c21	10.2% (inactive)
Cc1ccc2c(sc(-c3ccc4c(c3)sc(-c3ccc5c(c3)sc(-c3ccc(N(C)C)cc3)[n+]5C)[n+]4C)[n+]2C)c1S(=O)(=O)O (tested in a mixture with another compound)	70.4% (active)
O=C(O)c1cc(C(=O)O)cc([N+](=O)[O-])c1	7.35% (inactive)
NC(=O)CC1OC(=O)Cc2cc3c(c(O)c21)C(=O)c1c(O)cccc1C3=O (configuration not stated)	-28.6% (inactive)
N#CC1(c2ccc(Cl)cc2)CCCC1	-14.8% (inactive)
COc1cc(/C=N/N2C(=O)c3ccccc3C2=O)ccc1O	25.9% (inactive)
CCN(CC)c1ccc(N=Cc2ccccc2S(=O)(=O)O)cc1	34% (inactive)
CCOc1ccc(/C=N/NS(=O)(=O)c2ccc(C)cc2)cc1	-8.2% (inactive)
Cc1c(Cl)cccc1N1C(=O)CC(Sc2ccccc2N)C1=O (configuration not stated)	3% (inactive)
Cc1ccc2nc3c(nc2c1)-c1cccc2cccc-3c12	-12.4% (inactive)
CNC(=S)c1nnsc1N	-0.4% (inactive)
COc1ccc(-c2nc3ccccc3c(=S)n2OC(C)=O)cc1	78.2% (active)
CC(CN1CCCC1)C(O)(Cc1ccccc1)c1ccccc1 (configuration not stated)	-4.15% (inactive)
Cn1c2c(c3ccccc3c1=O)C(=O)c1ccccc1-2	-23.7% (inactive)

Structure (SMILES)	growth inhibition
CCCCCCCCCCCCOc1ccccc1C=O	-17.4% (inactive)
C=C1C(=O)O[C@@H]2C[C@@]3(C)CC(=O)C=C(C)[C@@H]3C[C@H]12	-16.4% (inactive)
O=C(/C=C/c1ccccc1)Nc1ccccc1	35.6% (inactive)
COc1cc(/C=N/NC(=O)c2cccs2)cc(OC)c1OC	-13.3% (inactive)
C=CN1C(=O)N(C=C)C(C)(CC(C)C)C1=O (configuration not stated)	15.8% (inactive)
CC(=O)CCN(Cc1ccccc1)Cc1ccccc1	22.4% (inactive)
COc1cc(/C=N\Nc2ccccc2[N+](=O)[O-])cc(OC)c1OC	-12.9% (inactive)
CC1CCN(c2ccc([N+](=O)[O-])cc2[N+](=O)[O-])CC1	25.6% (inactive)
COc1ccc(/C=C(\C#N)c2ccc(C)cc2)cc1OC	38.1% (inactive)
Cc1ccccc1NC(=S)Nc1ccccn1	10.3% (inactive)
O=c1oc(-c2ccccc2)nc2cc(Cl)ccc12	1.35% (inactive)
O=c1oc(/C=C/c2ccccc2)nc2cc(Cl)ccc12	10.4% (inactive)
C[n+]1ccccc1/C=C/c1cccc(O)c1	17.8% (inactive)
CC(C)=CCc1cc(C2COc3cc4c(c(O)c3C2=O)C=CC(C)(C)O4)c(O)cc1O (configuration not stated)	88% (active)
O=[N+]([O-])c1cccc(S(=O)(=O)OCCOc2ccccc2)c1	17.6% (inactive)
N#CC(=S)Nc1ccc(F)cc1	-5.8% (inactive)
CC1=NN(c2ccccc2)C(=O)/C1=C\c1ccc(N(CCC#N)CCC#N)cc1	21.9% (inactive)
CN(C)c1ccc(C2=C([O-])C(=C3C=CC(=[N+](C)C)C=C3)C2=O)cc1	-5.55% (inactive)

— PubChem BioAssay (NCI)
